# For some assays here: Entries with a potency or affinity are not part of this list. This is one part of the list. Activity calls are given as the source filed them.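 Rule for the calls, unless noted: active = dose curve with midpoint inside tested range, moderate steepness, plateau gap beyond fit error, low compound glow and bead-link interference; inactive = the rest.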
# Columns and labels:
# [1] = hit retest on RPL19A-GFP reporter strain – cell-based, S. cerevisiae, flow cytometry, cherry picks, mother/daughter gates, confirmation (AID 2270;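 active = GFP response below 50% of the DMSO control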); settings: 3 h, at 10 µM, stronger effect = lower value, 100 = same GFP as DMSO wells
# [2] = yeast TOR pathway reporter LAP4-GFP change – cell-based, cherry picks, flow cytometry, mother/daughter gates, confirmation (AID 2271;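 active = GFP response above 150% of the DMSO control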;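 note: ratio of sample to DMSO plate mean so 100% equals DMSO level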); settings: S. cerevisiae LAP4-GFP strain, 3 h, at 10 µM, stronger effect = higher value
# [3] = TOR pathway reporter MEP2-GFP, retest of hits – S. cerevisiae, flow cytometry GFP, cherry picks, confirmation (AID 2272;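 active = GFP response above 150% of the DMSO control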;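 note: ratio of well signal to plate DMSO mean so 100% equals DMSO level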); settings: S. cerevisiae MEP2-GFP strain, 3 h, at 10 µM, stronger effect = higher value
# [4] = yeast AGP1-GFP fluorescence change, single-dose – cell-based, flow cytometry, S. cerevisiae, cherry picks, confirmation (AID 2273;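 active = GFP response above 150% of the DMSO level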;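 note: median GFP channel fluorescence over the whole cell population gate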); settings: S. cerevisiae AGP1-GFP strain, 3 h, at 10 µM
# [5] = TOR pathway CIT2 reporter hit retest – S. cerevisiae, GFP fusion, cherry picks, mother/daughter gates, confirmation (AID 2274;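 active = GFP response above 150% of the DMSO level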); settings: S. cerevisiae CIT2-GFP strain, flow cytometry, 3 h, at 10 µM, stronger effect = higher value
# [6] = molecular target: Cell division control protein 42 homolog (Homo sapiens) (UniProt P60953); test: inhibition of fluorescent GTP binding to constitutively active Cdc42 – biochemical, multiplex bead flow cytometry, Bodipy-FL-GTP, dose response (AID 1333;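 active = fitted half-maximal concentration within the tested dose range, moderate curve steepness, a statistically real signal drop, and little compound fluorescence or tag-binding interference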)
# Cell division control protein 42 homolog (Homo sapiens), sequence (P60953 whole entry, looked up): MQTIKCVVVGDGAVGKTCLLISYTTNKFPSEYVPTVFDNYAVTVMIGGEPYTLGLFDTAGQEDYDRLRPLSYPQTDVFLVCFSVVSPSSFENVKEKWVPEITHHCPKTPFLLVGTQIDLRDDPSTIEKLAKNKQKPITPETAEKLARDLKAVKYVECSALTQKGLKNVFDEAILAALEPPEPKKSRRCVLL
# [7] = molecular target: Cell division control protein 42 homolog (Homo sapiens) (UniProt P60953); test: inhibition of fluorescent GTP binding to wildtype Cdc42 – biochemical, multiplex bead flow cytometry, Bodipy-FL-GTP, dose response (AID 1334;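 active = fitted half-maximal concentration within the tested range, moderate curve steepness, significant signal drop, and little compound fluorescence or bead-linkage interference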); settings: bead-based flow cytometry, Bodipy-FL-GTP binding to GST-Cdc42; at 100 µM (top of the series)
# [8] = system: Ras-related protein Rab-7a (dog), GTP binding; test: blockers of fluorescent GTP binding to Rab7 – biochemical, wildtype, multiplex bead flow cytometry, dose response (AID 1336; call rule not given here)
# [9] = molecular target: Ras-related C3 botulinum toxin substrate 1 (Homo sapiens) (UniProt P63000); test: inhibition of wildtype Rac1 nucleotide loading – biochemical, multiplex bead flow cytometry, dose response (AID 1340); settings: GST-Rac1 beads, Bodipy-FL-GTP binding; at 100 µM (top of the series)
# [10] = molecular target: GTPase HRas (Homo sapiens) (UniProt P01112); test: blockade of GTP loading onto mutant Ras – biochemical, activated mutant, multiplex bead flow cytometry, dose response (AID 1341;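 active = dose-response curve with midpoint inside the tested range, moderate steepness, significant amplitude and little compound fluorescence or bead-attachment interference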;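 note: GST-tagged constitutively activated Ras mutant immobilized on beads and multiplexed with other GTPases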)
# [11] = molecular target: Regulator of G-protein signaling 16 (Homo sapiens) (UniProt O15492); test: small molecules altering RGS protein interactions with GNAO1 – biochemical, multiplexed beads, flow cytometry, RGS4/7/8/16/19, primary screen (AID 1504; call rule not given here;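 note: fluorescently labeled Galpha-o bound to GDP with aluminium fluoride binding biotinylated RGS beads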); settings: multiplexed bead flow cytometry, measured here: RGS16 interaction, at 10 µM
# [12] = molecular target: Regulator of G-protein signaling 4 (Homo sapiens) + Guanine nucleotide-binding protein G(o) subunit alpha (Homo sapiens) (UniProt P49798+P09471); test: as above; settings: multiplexed bead flow cytometry, at 10 µM
# Regulator of G-protein signaling 4 (Homo sapiens) + Guanine nucleotide-binding protein G(o) subunit alpha (Homo sapiens), sequence (P09471 whole entry, looked up): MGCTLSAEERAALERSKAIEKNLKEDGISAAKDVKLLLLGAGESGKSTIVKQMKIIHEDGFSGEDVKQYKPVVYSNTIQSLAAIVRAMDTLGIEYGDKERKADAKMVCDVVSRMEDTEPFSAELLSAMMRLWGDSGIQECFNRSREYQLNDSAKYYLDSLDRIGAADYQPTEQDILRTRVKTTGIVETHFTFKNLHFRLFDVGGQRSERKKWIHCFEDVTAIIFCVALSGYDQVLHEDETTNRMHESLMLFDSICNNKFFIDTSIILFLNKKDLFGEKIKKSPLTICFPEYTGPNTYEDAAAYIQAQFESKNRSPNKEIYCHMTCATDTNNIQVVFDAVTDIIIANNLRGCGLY
# Regulator of G-protein signaling 4 (Homo sapiens) + Guanine nucleotide-binding protein G(o) subunit alpha (Homo sapiens), sequence (P49798 whole entry, looked up): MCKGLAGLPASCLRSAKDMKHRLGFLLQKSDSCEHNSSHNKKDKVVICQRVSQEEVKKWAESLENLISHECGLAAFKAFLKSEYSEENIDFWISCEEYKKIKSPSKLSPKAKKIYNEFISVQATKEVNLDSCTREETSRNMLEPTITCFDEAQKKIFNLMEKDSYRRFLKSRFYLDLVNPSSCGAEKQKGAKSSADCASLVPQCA
# [13] = molecular target: Regulator of G-protein signaling 7 (Homo sapiens) (UniProt P49802); test: as above; settings: multiplexed bead flow cytometry, measured here: RGS7 interaction, at 10 µM
# [14] = molecular target: Regulator of G-protein signaling 8 (Homo sapiens) (UniProt P57771); test: as above; settings: multiplexed bead flow cytometry, measured here: RGS8 interaction, at 10 µM
# [15] = interference with biotin-avidin bead interaction – biochemical, flow cytometry, bead-based, counter-screen for RGS protein interaction modulators (AID 1783;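 active = inhibition above 50%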;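 note: median green fluorescence of gated singlet beads compared with DMSO control wells; 0% = DMSO wells and 100% = complete loss of bead fluorescence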); settings: streptavidin beads, fluorescein-biotin binding, at 10 µM, stronger effect = higher value
# [16] = molecular target: Guanine nucleotide-binding protein G(o) subunit alpha (Homo sapiens) (UniProt P09471); test: retest of RGS8-Galphao interaction hits – biochemical, multiplexed bead flow cytometry, single concentration, confirmation (AID 1836; in the data active = binding response below about 72% or above about 130%; inactive = in between;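 note: Galphao activated as GDP AlF4 complex before binding bead RGS8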); settings: bead-based flow cytometry RGS8-Galphao binding, fluorescence; at 10 µM; actives lie on both sides
# Guanine nucleotide-binding protein G(o) subunit alpha (Homo sapiens), sequence (P09471 whole entry, looked up): as the sequence (P09471 whole entry, looked up) above
# [17] = molecular target: Guanine nucleotide-binding protein G(o) subunit alpha (Homo sapiens) (UniProt P09471); test: retest of RGS7-Galphao interaction hits – biochemical, multiplexed bead flow cytometry, single concentration, confirmation (AID 1837; in the data active = response below about 75% or above about 130%; inactive = in between;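 note: fluorescent Galphao activated with GDP and aluminum fluoride binding bead-coupled RGS7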); settings: bead-based flow cytometry RGS7-Galphao binding; at 10 µM; actives lie on both sides
# [18] = molecular target: Regulator of G-protein signaling 16 (Homo sapiens) + Guanine nucleotide-binding protein G(o) subunit alpha (Homo sapiens) (UniProt O15492+P09471); test: RGS16 and Galphao interaction regulators – biochemical, single concentration, multiplexed bead flow cytometry, confirmation (AID 1838; in the data active = response below about 74% or above about 130%; inactive = in between;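 note: Galphao activated as the GDP aluminium fluoride complex binding bead-coupled RGS16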); settings: bead-based flow cytometry, at 10 µM, actives lie on both sides
# Regulator of G-protein signaling 16 (Homo sapiens) + Guanine nucleotide-binding protein G(o) subunit alpha (Homo sapiens), sequence (O15492 whole entry, looked up): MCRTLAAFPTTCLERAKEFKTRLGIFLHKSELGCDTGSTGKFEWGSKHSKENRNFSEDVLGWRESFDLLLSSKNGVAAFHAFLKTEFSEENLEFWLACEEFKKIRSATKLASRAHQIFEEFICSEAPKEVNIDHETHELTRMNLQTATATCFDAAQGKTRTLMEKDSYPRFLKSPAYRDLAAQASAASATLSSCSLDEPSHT
# Regulator of G-protein signaling 16 (Homo sapiens) + Guanine nucleotide-binding protein G(o) subunit alpha (Homo sapiens), sequence (P09471 whole entry, looked up): as the sequence (P09471 whole entry, looked up) above
# [19] = molecular target: Guanine nucleotide-binding protein G(o) subunit alpha (Homo sapiens) (UniProt P09471); test: RGS4 and Galphao interaction regulators – biochemical, single concentration, multiplexed bead flow cytometry, confirmation (AID 1840; in the data active = binding response below about 74% or above about 130%; inactive = in between); settings: at 10 µM, actives lie on both sides
# [20] = molecular target: Guanine nucleotide-binding protein G(o) subunit alpha (Homo sapiens) + Regulator of G-protein signaling 19 (Homo sapiens) (UniProt P09471+P49795); test: RGS19 interaction with Gαo, hit retest – biochemical, single point, multiplexed bead flow cytometry, confirmation (AID 1841; in the data active = response below about 50% or above about 160%; inactive = in between;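 note: 100% = no compound control and 0% = blank background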); settings: bead-based flow cytometry RGS19-Galphao binding; at 10 µM; actives lie on both sides
# Guanine nucleotide-binding protein G(o) subunit alpha (Homo sapiens) + Regulator of G-protein signaling 19 (Homo sapiens), sequence (P09471 whole entry, looked up): as above
# Guanine nucleotide-binding protein G(o) subunit alpha (Homo sapiens) + Regulator of G-protein signaling 19 (Homo sapiens), sequence (P49795 whole entry, looked up): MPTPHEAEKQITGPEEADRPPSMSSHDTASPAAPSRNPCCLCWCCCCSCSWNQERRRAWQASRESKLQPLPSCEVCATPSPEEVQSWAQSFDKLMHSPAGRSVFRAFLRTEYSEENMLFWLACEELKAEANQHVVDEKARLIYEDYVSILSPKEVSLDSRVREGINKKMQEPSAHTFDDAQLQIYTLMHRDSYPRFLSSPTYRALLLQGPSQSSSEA
# [21] = measured here: daughter cell gate
# [22] = measured here: mother cell gate
# [23] = measured here: daughter cell gate response
# [24] = measured here: mother cell gate response
compound,measurement,setting,value
CC12CN3CC(C)(CN(C1)C31CCOCC1)C2=O,GFP response vs DMSO,[1],95.6% (inactive)
same,GFP response vs DMSO,[1]; [21],96.9%
same,GFP response vs DMSO,[1]; [22],96.6%
same,GFP response relative to DMSO,[2],99.2% (inactive)
same,GFP response relative to DMSO,[2]; [23],97.6%
same,GFP response relative to DMSO,[2]; [24],100%
same,GFP response vs DMSO,[3],96.2% (inactive)
same,"GFP response, % of DMSO",[4],99.5% (inactive)
same,"GFP response, % of DMSO",[5],101% (inactive)
same,"GFP response, % of DMSO",[5]; [21],103%
same,"GFP response, % of DMSO",[5]; [22],101%
CC1(C)CC(n2[nH]c(=O)c3c2NC(=O)CSC3c2ccccc2)CCO1 (stereo not given),outcome,[6],inactive
same,"fluorescence, percent of control (lower = inhibition)",[7],35.5%
same,outcome,[8],inactive
same,"GTP binding signal, raw median fluorescence (lower = inhibition) (MCF (arbitrary fluorescence units))",[9],266
same,outcome,[10],inactive
CC(Oc1ccc(-c2ccccc2)cc1)C(=O)O (stereo not given),outcome,[6],inactive
same,"fluorescence, percent of control (lower = inhibition)",[7],126%
same,outcome,[8],inactive
same,"GTP binding signal, raw median fluorescence (lower = inhibition) (MCF (arbitrary fluorescence units))",[9],213
same,outcome,[10],inactive
CC(C)N(CC#CCC1(O)c2ccccc2-c2ccccc21)C(C)C,RGS16–Galpha-o binding response,[11],180%
same,RGS4–Galpha-o binding response,[12],106% (active)
same,RGS7–Galpha-o binding response,[13],107%
same,RGS8–Galpha-o binding response,[14],122%
same,inhibition,[15],0.7% (inactive)
same,binding response (% of control),[16],98.5% (inactive)
same,response (percent of control binding),[17],99.5% (inactive)
same,response (% of control binding),[18],101% (inactive)
same,binding response (% of control),[19],99.5% (inactive)
same,response (percent of control binding),[20],110% (inactive)
Cc1ccc(C)c(OCCCn2cc(C(=O)O)c3ccccc32)c1,outcome,[6],inactive
same,"fluorescence, percent of control (lower = inhibition)",[7],61.7%
same,outcome,[8],inactive
same,"GTP binding signal, raw median fluorescence (lower = inhibition) (MCF (arbitrary fluorescence units))",[9],36.2
same,outcome,[10],inactive
CC[C@@H]1C(=O)OC[C@@H]1Cc1cncn1C,GFP response vs DMSO,[1],99.5% (inactive)
same,GFP response vs DMSO,[1]; [21],98.3%
same,GFP response vs DMSO,[1]; [22],100%
same,GFP response relative to DMSO,[2],102% (inactive)
same,GFP response relative to DMSO,[2]; [23],101%
same,GFP response relative to DMSO,[2]; [24],102%
same,GFP response vs DMSO,[3],104% (inactive)
same,"GFP response, % of DMSO",[4],103% (inactive)
same,"GFP response, % of DMSO",[5],99.3% (inactive)
same,"GFP response, % of DMSO",[5]; [21],98.3%
same,"GFP response, % of DMSO",[5]; [22],100%
Cc1nn(Cc2ccccc2)c(Cl)c1C(=O)O,"fluorescence, percent of control (lower = inhibition)",[7],45.4%
same,"GTP binding signal, raw median fluorescence (lower = inhibition) (MCF (arbitrary fluorescence units))",[9],270
same,outcome,[10],inactive

# — PubChem BioAssay
